# Experimental data reported in PubChem BioAssay AID1645860 (Buhrlage Lab, Dana-Farber Cancer Institute and Novartis …, 2021).
# Screen size: about 47,000 compounds; about 2,500 (5.3%) were called active. Only a selection was taken, and actives are over-represented in it overall. Values without a mark were called inactive. Rule as the data show it: active = inhibition above about 30%; inactive = the rest.
# Target: Ubiquitin carboxyl-terminal hydrolase 30 (Homo sapiens) (UniProt Q70CQ3)
# Test: inhibitors of human USP30 deubiquitinase (AID 1645860)
# Details: purified USP30, Ub-rhodamine cleavage fluorescence; at 25 µM; stronger effect = higher value
# Ubiquitin carboxyl-terminal hydrolase 30 (Homo sapiens), sequence (Q70CQ3 whole entry, looked up): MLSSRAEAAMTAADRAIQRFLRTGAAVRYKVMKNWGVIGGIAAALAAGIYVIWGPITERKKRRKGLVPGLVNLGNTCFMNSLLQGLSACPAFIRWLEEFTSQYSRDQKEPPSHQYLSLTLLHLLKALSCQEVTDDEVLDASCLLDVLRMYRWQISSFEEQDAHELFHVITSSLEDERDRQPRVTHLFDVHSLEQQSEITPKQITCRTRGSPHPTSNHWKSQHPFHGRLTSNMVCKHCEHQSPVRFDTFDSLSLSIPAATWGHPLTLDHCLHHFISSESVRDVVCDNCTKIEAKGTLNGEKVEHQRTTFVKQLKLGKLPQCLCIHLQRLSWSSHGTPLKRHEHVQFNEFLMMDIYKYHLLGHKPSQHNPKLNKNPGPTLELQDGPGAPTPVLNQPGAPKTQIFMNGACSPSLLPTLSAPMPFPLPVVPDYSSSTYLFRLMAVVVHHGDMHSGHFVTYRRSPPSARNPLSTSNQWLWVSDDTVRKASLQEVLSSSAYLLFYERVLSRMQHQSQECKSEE
row,Compound,inhibition
1,Cc1cccnc1NC(=O)C1c2ccccc2C(=O)N(C)C1c1cccs1 (stereo not drawn),7.71%
2,Cc1nn(-c2ccccc2)c2c1c(C)c(CCC(=O)N1CCN(c3ccc(F)cc3)CC1)c(=O)n2C,-7.59%
3,CCc1ccc(NC(=O)N2CCC3(CC2)COc2ccccc2S(=O)(=O)N(C)C3)cc1,-0.131%
4,Cc1ccc(F)c2c(=O)c3c([nH]c12)CCN(CC(=O)Nc1cccc(C#N)c1)C3,-178%
5,COc1cccc(NC(=O)C(C#N)C(=O)C2CC2c2cccc(C)c2)c1 (stereo not drawn),31.3% (active)
6,COc1ccccc1NC(=O)C1=C(C)Nc2ncnn2C1c1ccc(C)o1 (stereo not drawn),-6.73%
7,O=C(NCc1ccncc1)C1CC(=O)N(c2cccc(C(F)(F)F)c2)C1 (stereo not drawn),0.292%
8,CSc1nccc(-c2ccc(F)cc2)c1C#N,30.3% (active)
9,CN1CCN(S(=O)(=O)c2cccc(C(=O)Nc3cccc(S(N)(=O)=O)c3)c2)CC1,7.83%
10,CN(c1ccccc1)c1nc(=O)n(CC(=O)Nc2ccc3c(c2)OCCO3)c2ccccc12,42.3% (active)
11,CC1(C)Cc2c(c(-c3ccco3)nc3sc4c(SCCCc5ccccc5)ncnc4c23)CO1,11.9%
12,CCOc1nc(-c2ccc(Cl)cc2Cl)nc2ccccc12,13.4%
13,Cc1nc2cc(C(=O)NCc3ccccn3)ccc2n1-c1cccc(F)c1,0.251%
14,CCOc1ccccc1NC(=O)Nc1cc(-c2nc3ccccc3o2)ccc1OC,58.5% (active)
15,CC(=O)C[n+]1cc(-c2ccc(C)cc2)n2c1CCC2,5.82%
16,O=C(NCC1CC1)c1nc(-c2ccc3[nH]ccc3c2)no1,0.789%
17,CC(CCc1ccccc1)NC(=O)c1cc2cc(Oc3ccccc3)ccc2[nH]1 (stereo not drawn),8.29%
18,CCC(C(=O)Nc1ccc(-c2cn3cccnc3n2)cc1)c1ccccc1 (stereo not drawn),-89.6%
19,O=C(COc1ccc2oc3c(c2c1)CCCC3)Nc1ccccn1,48.3% (active)
20,O=C(Nc1c(C(=O)N2CCOCC2)oc2ccccc12)c1ccccc1F,10.2%
21,Cc1ccc(NC(=O)c2ccc3c(c2)N(S(C)(=O)=O)CC3)cc1C,-53.8%
22,CC(=O)N1CSCC1C(=O)N1CCC2(CC1)CNC(=O)c1ccccc1O2 (stereo not drawn),6.33%
23,O=C(CSc1nccn1C1CCCCC1)Nc1ccccc1F,24.6%
